EBI2 block: EBI2 (human) antagonism; EBI2 beta-arrestin recruitment, luminescence, 7a,25-OHC stimulated; 360,000 tested, 0.81% active; inhibition, % at 5 µM; in the data active = inhibition above about 38%;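 note: enzyme fragment complementation signal reports receptor beta-arrestin coupling in cells; 0% = agonist plus DMSO wells and 100% = wells without agonist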
Target sequence (P32249 whole entry, looked up, the tested form may be a part): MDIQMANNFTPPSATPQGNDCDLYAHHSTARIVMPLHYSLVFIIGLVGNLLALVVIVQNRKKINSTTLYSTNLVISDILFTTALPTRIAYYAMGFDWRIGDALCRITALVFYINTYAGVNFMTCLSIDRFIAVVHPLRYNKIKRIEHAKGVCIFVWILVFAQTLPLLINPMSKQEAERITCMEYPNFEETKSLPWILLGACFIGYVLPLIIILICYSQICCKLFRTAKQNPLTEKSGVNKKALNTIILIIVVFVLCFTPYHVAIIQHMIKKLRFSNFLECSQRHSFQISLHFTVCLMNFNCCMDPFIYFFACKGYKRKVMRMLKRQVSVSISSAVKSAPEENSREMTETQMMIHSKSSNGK
PfHsp90 yeast 2: reduces growth (ATP signal) of yeast expressing P. falciparum Hsp90; S. cerevisiae expressing PfHsp90, BacTiter-Glo ATP, 48 h; yeast lacking PDR1 and PDR3 efflux regulators; inhibition, % at 9.4 µM; 310,000 tested, 0.32% active; AID 504621;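 active = every replicate shows inhibition above about 80%, whatever the replicate mean, limit read from the data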;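 note: 0% = DMSO neutral controls and 100% = 20 µM radicicol positive controls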
SKKanGAS inh: SKKanGAS growth inhibition; AID 1662; S. pyogenes SKKanGAS, kanamycin growth, BacTiter-Glo, 6 h; 300,000 tested, 1.3% active; inhibition, % at 7.5 µM;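 active = mean replicate score, as percent of positive control median, at least 50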;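 note: strain carries kanamycin resistance gene driven by streptokinase promoter and grows in 40 µg/ml kanamycin; loss of luminescence reflects streptokinase promoter inhibition or plain growth inhibition; 0% = median of DMSO wells and 100% = positive control at its reference dose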
tim23-1 inh: inhibits growth of tim23-1 mutant yeast; inhibition, % at 20 µM; S. cerevisiae tim23-1 growth, BacTiter-Glo luminescence, 24 h; 330,000 tested, 1.3% active;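 active = growth inhibition of the mutant yeast at or above 50%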;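 note: temperature-sensitive mutant grown at 25 °C; plate controls were DMSO-treated mutant yeast for no effect and medium wells lacking yeast for full effect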
TIM10 inh: TIM10 yeast growth inhibition | inhibition, % at 10 µM | AID 463195 | S. cerevisiae TIM10 strain growth, BacTiter-Glo luminescence, 24 h | 330,000 tested, 1.4% active;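 active = inhibition of 40% or more at the single tested concentration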;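 note: wild-type TIM10 isogenic control strain grown at permissive 25 °C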
tim10-1 inh: growth inhibitors of tim10-1 mutant yeast. S. cerevisiae tim10-1 ts strain growth, BacTiter-Glo, 24 h. 330,000 tested, 2.2% active. inhibition, % at 20 µM;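 active = inhibition of at least 40%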;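 note: mutant grown at 25 °C; 0% = DMSO wells with yeast and 100% = wells holding no yeast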
The depositor's hits bear a star; ! = not confirmed by another sample. Sampled rows, rich in hits. Any-hit rate of the full collection: about 4.7%.

`CCN(CC)CCOC(=O)c1ccc(NC(=O)/C=C/c2cccs2)cc1` gave EBI2 block -8, PfHsp90 yeast 2 -23, SKKanGAS inh -5, tim23-1 inh 0, TIM10 inh -3 and tim10-1 inh 15.
`COc1cc2[nH]c(C(=O)N3CCN(c4ccc(F)cc4)CC3)cc2c(OC)c1OC` gave EBI2 block 6, PfHsp90 yeast 2 -7, SKKanGAS inh -2, tim23-1 inh 1, TIM10 inh 21 and tim10-1 inh -14.
`Cn1c(SCC(=O)N/N=C/c2cc([N+](=O)[O-])ccc2O)nnc1-c1ccccc1` gave EBI2 block 6, PfHsp90 yeast 2 24, SKKanGAS inh 93*, tim23-1 inh -21, TIM10 inh 10 and tim10-1 inh 4.
Screening CCC(C(=O)NCc1ccncc1)c1ccccc1 (stereo not drawn) returned EBI2 block 5, PfHsp90 yeast 2 5, SKKanGAS inh -1, tim23-1 inh -9, TIM10 inh 9 and tim10-1 inh 0.
`CC(C)(C)c1ccc(-c2noc(-c3ccc4c(c3)CCO4)n2)cc1` gave EBI2 block 11, PfHsp90 yeast 2 9, SKKanGAS inh 82*, tim23-1 inh 5, TIM10 inh 16 and tim10-1 inh 35.
`CC(=O)Nc1ccc2c(c1)Cc1cc(N3C(=O)C=CC3=O)ccc1-2` gave EBI2 block 25 and PfHsp90 yeast 2 116*.
For O=c1c2ccccc2cnn1-c1ccc2ccccc2c1 the results were EBI2 block 0, SKKanGAS inh 1, tim23-1 inh 40, TIM10 inh 9 and tim10-1 inh 21.
For CCN1C/C(=C\c2cccc([N+](=O)[O-])c2)C(=O)/C(=C/c2cccc([N+](=O)[O-])c2)C1 the results were EBI2 block 40 and PfHsp90 yeast 2 95*.
Screening COC(=O)Nc1ccc(S(=O)(=O)N2CCCC(C(=O)N3CCCCCC3)C2)cc1 (stereo not drawn) returned EBI2 block 6, PfHsp90 yeast 2 -11, SKKanGAS inh -26, tim23-1 inh 30, TIM10 inh -4 and tim10-1 inh 5.
Screening C=CCn1c(=O)c(C(=O)NCc2ccccc2)c(O)c2ccccc21 returned EBI2 block -10, PfHsp90 yeast 2 -1, SKKanGAS inh 55*, tim23-1 inh 48, TIM10 inh 29 and tim10-1 inh -18.
`CC(C)(C)c1ccc(NC(=O)COC(=O)c2ccc(NS(=O)(=O)c3ccc(F)c(F)c3)cc2)cc1` gave EBI2 block 7, PfHsp90 yeast 2 1, SKKanGAS inh 54*, tim23-1 inh 14, TIM10 inh -2 and tim10-1 inh 5.
For O=C(CSC(=S)N1CCOCC1)Nc1nc(-c2ccccc2)c(-c2ccccc2)o1 the results were EBI2 block 3, SKKanGAS inh 41, tim23-1 inh 11, TIM10 inh -1 and tim10-1 inh 12.
`CC(C)CC(=O)Nc1nnc(S(=O)(=O)N2CCc3ccccc32)s1` gave EBI2 block -10, PfHsp90 yeast 2 -5, SKKanGAS inh 1, tim23-1 inh -4, TIM10 inh -15 and tim10-1 inh 2.
Cc1cccc(C(=O)NC(=S)NNC(=O)COc2c(C)cccc2C)c1 was read as EBI2 block -12, PfHsp90 yeast 2 -7, SKKanGAS inh 107*, tim23-1 inh -22, TIM10 inh 6 and tim10-1 inh -1.
Screening O=C(/C=C/c1ccc2c(c1)OCO2)N1CCCCC1 returned EBI2 block 21, PfHsp90 yeast 2 0, SKKanGAS inh 15, tim23-1 inh 10, TIM10 inh -5 and tim10-1 inh 1.
N#C/C(=N\Nc1ccccc1)C(N)=S was read as EBI2 block -15, PfHsp90 yeast 2 7, SKKanGAS inh 43, tim23-1 inh 23, TIM10 inh 19 and tim10-1 inh 16.
`Cc1csc(CNc2ncnc3ccc(-c4cccc(Cl)c4)cc23)c1` gave EBI2 block 7, PfHsp90 yeast 2 122*, tim23-1 inh 38, TIM10 inh -7 and tim10-1 inh 0.
`COc1ccc(/C=C/C(=O)NC(=S)NNC(=O)c2cc(OC)c(OC)c(OC)c2)cc1OC` gave EBI2 block -4, SKKanGAS inh 89*, tim23-1 inh 16, TIM10 inh 30 and tim10-1 inh 21.
For Cc1nc2ccc(C(=O)N3CCN(c4ccccn4)CC3)cc2s1 the results were EBI2 block 21, PfHsp90 yeast 2 1, SKKanGAS inh 2, tim23-1 inh 18, TIM10 inh 3 and tim10-1 inh 28.
For S=C(NNc1nc(Nc2ccccc2)nc(N2CCCCC2)n1)NC1CCCCC1 the results were EBI2 block 12, PfHsp90 yeast 2 -1, SKKanGAS inh 60*, tim23-1 inh 15, TIM10 inh 14 and tim10-1 inh 36.
`CC(C)CCn1c(=O)c(C(=O)N/N=C/c2cccc(F)c2)c(O)c2ccccc21` gave EBI2 block 2, PfHsp90 yeast 2 18, SKKanGAS inh 81*, tim23-1 inh -1, TIM10 inh 0 and tim10-1 inh -25.
CC1(C)S[C@@H]2[C@H](NC(=O)Cc3ccccc3)C(=O)N2[C@H]1C(=O)O was read as EBI2 block 1, PfHsp90 yeast 2 -8, SKKanGAS inh 100*!, tim23-1 inh 6, TIM10 inh 15 and tim10-1 inh 2.
For CCOc1ccc(C(C(=O)NC2CCCCC2)N(C(=O)Cc2cccs2)c2ccc(-n3cnnn3)c(OC)c2)cc1 (stereo not drawn) the results were EBI2 block 10, PfHsp90 yeast 2 -1, SKKanGAS inh 10, tim23-1 inh 16, TIM10 inh 10 and tim10-1 inh 14.
For Cc1cc(Cl)ccc1OC(C)C(=O)Nc1ccc(S(=O)(=O)Nc2cnc3ccccc3n2)cc1 (stereo not drawn) the results were EBI2 block -11, SKKanGAS inh 67*, tim23-1 inh 0, TIM10 inh 10 and tim10-1 inh 33.
CC1=C[C@@H](C)[C@@H](c2ccccc2)OC1=O was read as EBI2 block -3, PfHsp90 yeast 2 -11, SKKanGAS inh -1, tim23-1 inh 19, TIM10 inh 9 and tim10-1 inh 3.
`O=C(c1ccc(=O)[nH]c1)N1CCN(S(=O)(=O)c2ccc3ccccc3c2)CC1` gave EBI2 block -4, PfHsp90 yeast 2 -24, tim23-1 inh 8, TIM10 inh 7 and tim10-1 inh -10.
For Cn1cnnc1SCCNS(=O)(=O)c1cccc([N+](=O)[O-])c1 the results were EBI2 block -5, PfHsp90 yeast 2 -9, SKKanGAS inh 21, tim23-1 inh -3, TIM10 inh 0 and tim10-1 inh 0.
Screening Cc1[nH]n(-c2ccc(Br)cc2)c(=O)c1/C=N/NC(=O)c1ccccc1 returned EBI2 block 16, PfHsp90 yeast 2 19, SKKanGAS inh 90*, tim23-1 inh 27, TIM10 inh -66 and tim10-1 inh -42.
`COc1ccc2nc(C3CCCCC3)nc(C3CCCCC3)c2c1` gave EBI2 block 12, PfHsp90 yeast 2 15, SKKanGAS inh 90*, tim23-1 inh 14, TIM10 inh -15 and tim10-1 inh -15.
For CCOc1ccc(Oc2ccc(NS(=O)(=O)c3cc(C(=O)O)ccc3Cl)cc2)cc1 the results were EBI2 block 12, PfHsp90 yeast 2 -3, tim23-1 inh 7, TIM10 inh 8 and tim10-1 inh 8.
CN1CCN(C(=O)c2cc3cc(F)ccc3[nH]2)CC1 was read as EBI2 block 12, PfHsp90 yeast 2 0, SKKanGAS inh 1, tim23-1 inh -13, TIM10 inh 6 and tim10-1 inh 0.
O=C(C=Cc1ccccn1)c1ccccc1O was read as EBI2 block -10 and PfHsp90 yeast 2 114*.

Screening data: PubChem BioAssay, several laboratories
